Hit rate of the full screen: of about 5,500 compounds, about 2,000 (36%) were called active. Inconclusive results (about 18%) are left out. No stated cut-off is given here; in the data, active means normalized growth mostly below about 0.91 (no sharp cut-off); inconclusive means no clear call, values can overlap the other calls; inactive means mostly above about 0.92. The list shows a part of the results.
Test: chemical genetic growth profiling, strain panel (AID 1159580);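 further: tested at 20 µM; growth read once vehicle control cultures reached saturation at 30 °C; 1 = growth at the plate median or of vehicle wells; lower values mean less growth of the strain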
Conditions: growth OD

Measured: normalized growth

Cc1occc(=O)c1O
inactive: S. cerevisiae deletion strains, locus YKL009W, strain mrt4, hits give low values 1.01 | S. cerevisiae deletion strains, locus YKL068W, hits give low values 1 | S. cerevisiae deletion strains, locus YKL085W, strain MDH1 (second series), hits give low values 1 | S. cerevisiae deletion strains, locus YKL085W, strain MDH1, hits give low values 1 | S. cerevisiae deletion strains, locus YKL160W, strain elf1, hits give low values 0.962 | S. cerevisiae deletion strains, locus YKR001C, strain vps1, hits give low values 1.03 | S. cerevisiae deletion strains, locus YKR026C, strain gcn3, hits give low values 0.97 | S. cerevisiae deletion strains, locus YKR091W, strain srl3, hits give low values 0.962 | S. cerevisiae deletion strains, locus YLL001W, strain dnm1, hits give low values 0.96 | S. cerevisiae deletion strains, locus YLL026W, hits give low values 0.961 | S. cerevisiae deletion strains, locus YLL041C, strain sdh2, hits give low values 0.977 | S. cerevisiae deletion strains, locus YLR027C, strain aat2, hits give low values 0.97 | S. cerevisiae deletion strains, locus YLR039C, strain RIC1, hits give low values 1.01 | S. cerevisiae deletion strains, locus YLR058C, strain SHM2, hits give low values 1.01 | S. cerevisiae deletion strains, locus YLR102C, strain apc9, hits give low values 1.01 | S. cerevisiae deletion strains, locus YLR113W, strain HOG1, hits give low values 1.03 | S. cerevisiae deletion strains, locus YLR221C, strain rsa3, hits give low values 0.96 | S. cerevisiae deletion strains, locus YLR258W, strain gsy2, hits give low values 0.973 | S. cerevisiae deletion strains, locus YLR262C, strain YPT6 (second series), hits give low values 0.964 | S. cerevisiae deletion strains, locus YLR262C, strain YPT6, hits give low values 1.01 | S. cerevisiae deletion strains, locus YLR268W, strain sec22, hits give low values 1.01 | S. cerevisiae deletion strains, locus YLR320W, strain mms22, hits give low values 0.95 | S. cerevisiae deletion strains, locus YLR330W, strain CHS5, hits give low values 0.999 | S. cerevisiae deletion strains, locus YLR342W, strain FKS1 (second series), hits give low values 1 | S. cerevisiae deletion strains, locus YLR342W, strain FKS1, hits give low values 0.974 | S. cerevisiae deletion strains, locus YLR357W, strain rsc2, hits give low values 0.941 | S. cerevisiae deletion strains, locus YLR370C, strain arc18, hits give low values 0.98 | S. cerevisiae deletion strains, locus YLR371W, strain rom2, hits give low values 1.02 | S. cerevisiae deletion strains, locus YLR384C, strain iki3, hits give low values 0.969 | S. cerevisiae deletion strains, locus YLR418C, strain cdc73, hits give low values 1.03 | S. cerevisiae deletion strains, locus YML016C, strain PPZ1, hits give low values 1 | S. cerevisiae deletion strains, locus YML032C, strain rad52, hits give low values 1.01 | S. cerevisiae deletion strains, locus YML120C, strain ndi1, hits give low values 0.95 | S. cerevisiae deletion strains, locus YML124C, strain tub3, hits give low values 1.01 | S. cerevisiae deletion strains, locus YMR058W, strain fet3, hits give low values 0.971 | S. cerevisiae deletion strains, locus YMR078C, strain ctf18, hits give low values 1.01 | S. cerevisiae deletion strains, locus YMR125W, strain sto1, hits give low values 0.935 | S. cerevisiae deletion strains, locus YMR129W, hits give low values 0.972 | S. cerevisiae deletion strains, locus YMR205C, strain PFK2, hits give low values 0.948 | S. cerevisiae deletion strains, locus YMR223W, strain ubp8, hits give low values 0.998 | S. cerevisiae deletion strains, locus YMR231W, strain pep5, hits give low values 0.976 | S. cerevisiae deletion strains, locus YMR307W, strain GAS1, hits give low values 0.968 | S. cerevisiae deletion strains, locus YNL067W, strain RPL9B, hits give low values 1 | S. cerevisiae deletion strains, locus YNL071W, strain lat1, hits give low values 0.979 | S. cerevisiae deletion strains, locus YNL128W, strain TEP1, hits give low values 1.03 | S. cerevisiae deletion strains, locus YNL183C, strain NPR1, hits give low values 0.97 | S. cerevisiae deletion strains, locus YNL209W, strain ssb2, hits give low values 0.971 | S. cerevisiae deletion strains, locus YNL233W, strain BNI4, hits give low values 1.01 | S. cerevisiae deletion strains, locus YNL248C, strain rpa49, hits give low values 0.975 | S. cerevisiae deletion strains, locus YNL250W, strain rad50, hits give low values 1 | S. cerevisiae deletion strains, locus YNL271C, strain bni1, hits give low values 1.02 | S. cerevisiae deletion strains, locus YNL298W, strain CLA4, hits give low values 1.05 | S. cerevisiae deletion strains, locus YNL307C, strain MCK1, hits give low values 1.02 | S. cerevisiae deletion strains, locus YNL322C, strain KRE1 (second series), hits give low values 0.943 | S. cerevisiae deletion strains, locus YNL322C, strain KRE1, hits give low values 1 | S. cerevisiae deletion strains, locus YNR049C, strain mso1, hits give low values 0.958 | S. cerevisiae deletion strains, locus YNR052C, strain pop2, hits give low values 1.01 | S. cerevisiae deletion strains, locus YOL012C, strain htz1 1.37 | S. cerevisiae deletion strains, locus YOL147C, strain pex11, hits give low values 1.01 | S. cerevisiae deletion strains, locus YOR001W, strain rrp6, hits give low values 0.983 | S. cerevisiae deletion strains, locus YOR061W, strain CKA2, hits give low values 1.01 | S. cerevisiae deletion strains, locus YOR069W, strain VPS5, hits give low values 1.01 | S. cerevisiae deletion strains, locus YOR070C, strain gyp1, hits give low values 0.969 | S. cerevisiae deletion strains, locus YOR080W, strain dia2, hits give low values 0.961 | S. cerevisiae deletion strains, locus YOR083W, strain WHI5, hits give low values 0.952 | S. cerevisiae deletion strains, locus YOR106W, strain vam3, hits give low values 0.942 | S. cerevisiae deletion strains, locus YOR136W, strain idh2, hits give low values 1.02 | S. cerevisiae deletion strains, locus YOR144C, strain elg1, hits give low values 1.01 | S. cerevisiae deletion strains, locus YOR184W, strain ser1, hits give low values 1.03 | S. cerevisiae deletion strains, locus YOR231W, strain MKK1, hits give low values 1.02 | S. cerevisiae deletion strains, locus YOR265W, strain rbl2, hits give low values 0.971 | S. cerevisiae deletion strains, locus YOR270C, strain vph1, hits give low values 0.931 | S. cerevisiae deletion strains, locus YOR290C, strain snf2, hits give low values 0.916 | S. cerevisiae deletion strains, locus YOR316C, strain cot1, hits give low values 1.01 | S. cerevisiae deletion strains, locus YPL051W, strain arl3, hits give low values 0.973 | S. cerevisiae deletion strains, locus YPL055C, strain LGE1, hits give low values 1.01 | S. cerevisiae deletion strains, locus YPL078C, strain atp4, hits give low values 0.968 | S. cerevisiae deletion strains, locus YPL106C, strain sse1, hits give low values 0.924 | S. cerevisiae deletion strains, locus YPL240C, strain hsp82, hits give low values 0.983 | S. cerevisiae deletion strains, locus YPL241C, strain CIN2, hits give low values 1 | S. cerevisiae deletion strains, locus YPL256C, strain CLN2, hits give low values 1.01 | S. cerevisiae deletion strains, locus YPR119W, strain clb2, hits give low values 1 | S. cerevisiae deletion strains, locus YPR141C, strain kar3, hits give low values 1 | S. cerevisiae deletion strains, locus YPR163C, strain tif3, hits give low values 1 | S. cerevisiae deletion strains, locus YPR167C, strain met16, hits give low values 1.01 | S. cerevisiae deletion strains, strain wtn01, hits give low values 0.993 | S. cerevisiae strains, strain wild type, hits give low values 1
